Experiment [1] in a line: NCI Yeast Anticancer Drug Screen. Data for the rad50 strain (AID 155).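 Further: 0% = growth of vehicle-only cultures of the same strain.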 Conditions: S. cerevisiae rad50 strain growth inhibition, active compounds read high. In outline:
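Relative growth inhibition (compound vs vehicle) was measured in yeast with a defined repair-gene alteration.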

A short description of experiment [2]: NCI Yeast Anticancer Drug Screen. Data for the mec2-1 strain (AID 157). To be noted: S. cerevisiae mec2-1 strain, active compounds read high. In outline: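 Yeast mec2-1 mutant treated with compound. Readout: growth inhibition vs vehicle controls.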
The nature of experiment [3]: NCI Yeast Anticancer Drug Screen. Data for the sgs1 mgt1 strain (AID 161).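 Further: 0% = growth of cultures given vehicle only.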 Conditions: S. cerevisiae sgs1 mgt1 strain, active compounds read high. In short, it runs like this: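 Genetically altered yeast, compound exposure, growth inhibition relative to vehicle.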
Experiment [4] is described as follows: NCI Yeast Anticancer Drug Screen. Data for the cln2 rad14 strain (AID 165).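 Further: 0% = growth equal to vehicle treated cultures.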 To be noted: S. cerevisiae cln2 rad14 strain, active compounds read high. In short, it runs like this: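 cln2 rad14 yeast strain; compound exposure; growth inhibition read vs vehicle controls.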
Experiment [5] in a line: NCI Yeast Anticancer Drug Screen. Data for the bub3 strain (AID 167). To be noted: S. cerevisiae bub3 mutant strain, active compounds read high. In short, it runs like this: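 Screening used yeast with an engineered genetic alteration affecting cell cycle control. Compound-exposed cultures were compared with vehicle cultures, and reduced growth was taken as inhibition.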
A short description of experiment [6]: NCI Yeast Anticancer Drug Screen. Data for the mlh1 rad18 strain (AID 175). To be noted: S. cerevisiae mlh1 rad18 strain growth inhibition, active compounds read high. In outline: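 Yeast w/ defined DNA-repair lesions; compound exposure; growth vs vehicle controls → % inhibition.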
[7] abbreviates: at 5.0 µM (retest, dose inferred, filed as 0.5).
[8] abbreviates: at 50.0 µM (retest, dose inferred, filed as 5.0).

Compounds without any hit were thinned out: in the full panel of roughly 79,000, 15% have a hit. Values without a mark were called inactive. Active and inactive are the calls of the source. No stated cut-off is given here; in the data, active means growth inhibition above about 70%; inactive means the rest.

`CCSC1(SCC)C(=O)OC2=C(CCCC2)C1N1CCOCC1` (configuration not stated): the growth inhibition was 1% in experiment [1] (setting [7]); 21% in experiment [1] (setting [8]); 34.1% in experiment [1] (at 50.0 µM); 2% in experiment [2] (setting [7]); 12% in experiment [2] (setting [8]); 14.2% in experiment [2] (at 50.0 µM). Moreover, the growth inhibition in experiment [3] (setting [7]) was 0%; in experiment [3] (setting [8]), 18%; in experiment [3] (at 50.0 µM), 0.35%; in experiment [4] (setting [7]), -2%; in experiment [4] (setting [8]) it was 31%; in experiment [4] (at 50.0 µM), 34.9%. For the same compound, the growth inhibition in experiment [5] (setting [7]) was -4%; in experiment [5] (setting [8]), 11%; in experiment [5] (at 50.0 µM), 13.3%; in experiment [6] (setting [7]), -1%; in experiment [6] (setting [8]) it was 24%; in experiment [6] (at 50.0 µM), 15.6%.

For `COc1ccc(-c2c(C#N)c(S)n(NS(=O)(=O)c3ccc(C)cc3)c(=O)c2C#N)cc1`, the growth inhibition in experiment [1] (setting [7]) was 40%; in experiment [1] (setting [8]), 89% (active); in experiment [1] (at 50.0 µM), 28.8%; in experiment [2] (setting [7]), 18%; in experiment [2] (setting [8]), 88% (active); in experiment [2] (at 50.0 µM), 69.1%. For the same compound, the growth inhibition in experiment [3] (setting [7]) was 34%; in experiment [3] (setting [8]), 97% (active); in experiment [3] (at 50.0 µM), 61%; in experiment [4] (setting [7]), 48%; in experiment [4] (setting [8]), 64%; in experiment [4] (at 50.0 µM) it was 20%. The growth inhibition in experiment [5] (setting [7]) was 58%; in experiment [5] (setting [8]), 95% (active); in experiment [5] (at 50.0 µM) it was 43.8%; in experiment [6] (setting [7]), 27%; in experiment [6] (setting [8]) it was 69%; in experiment [6] (at 50.0 µM) it was 71.5% (active).

For the compound `CCCCCCCCCCCCNC(=O)C[n+]1cccc(C(=O)Nc2ccccc2)c1`, the growth inhibition in experiment [1] (setting [7]) was 99% (active); in experiment [1] (setting [8]) it was 97% (active); in experiment [1] (at 50.0 µM), 98.8% (active); in experiment [2] (setting [7]) it was 100% (active); in experiment [2] (setting [8]), 99% (active); in experiment [2] (at 50.0 µM), 98.8% (active). In addition, the growth inhibition is 99% (active) in experiment [3] (setting [7]); 98% (active) in experiment [3] (setting [8]); 99.5% (active) in experiment [3] (at 50.0 µM); 99% (active) in experiment [4] (setting [7]); 98% (active) in experiment [4] (setting [8]); 98.6% (active) in experiment [4] (at 50.0 µM). The growth inhibition in experiment [5] (setting [7]) is 99% (active); in experiment [5] (setting [8]), 98% (active); in experiment [5] (at 50.0 µM) it was 98.2% (active); in experiment [6] (setting [7]) it was 99% (active); in experiment [6] (setting [8]), 98% (active); in experiment [6] (at 50.0 µM), 98.2% (active).

As for `CCC[n+]1ccnc2ccccc21`, the growth inhibition in experiment [1] (setting [7]) is 2%; in experiment [1] (setting [8]) it was 2%; in experiment [1] (at 50.0 µM), 15.3%; in experiment [2] (setting [7]), -11%; in experiment [2] (setting [8]), -1%; in experiment [2] (at 50.0 µM) it was 8.3%. Moreover, the growth inhibition in experiment [3] (setting [7]) is -4%; in experiment [3] (setting [8]), -10%; in experiment [3] (at 50.0 µM), 27.9%; in experiment [4] (setting [7]) it was 13%; in experiment [4] (setting [8]) it was 4%; in experiment [4] (at 50.0 µM) it was 11%. The growth inhibition in experiment [5] (setting [7]) is -2%; in experiment [5] (setting [8]), -5%; in experiment [5] (at 50.0 µM), 19.6%; in experiment [6] (setting [7]), -4%; in experiment [6] (setting [8]) it was 14%; in experiment [6] (at 50.0 µM) it was 22.9%.

Consider `COC(=O)c1nnn(-c2ccc(S(N)(=O)=O)cc2)c1C(=O)c1ccc(Cl)c(Cl)c1`, for which the growth inhibition was 1% in experiment [1] (setting [7]); 98% (active) in experiment [1] (setting [8]); 98.5% (active) in experiment [1] (at 50.0 µM); 22% in experiment [2] (setting [7]); 99% (active) in experiment [2] (setting [8]); 98% (active) in experiment [2] (at 50.0 µM). Also, the growth inhibition in experiment [3] (setting [7]) was 20%; in experiment [3] (setting [8]), 99% (active); in experiment [3] (at 50.0 µM), 98.2% (active); in experiment [4] (setting [7]) it was 19%; in experiment [4] (setting [8]), 98% (active); in experiment [4] (at 50.0 µM) it was 96% (active). Further, the growth inhibition in experiment [5] (setting [7]) is 30%; in experiment [5] (setting [8]), 99% (active); in experiment [5] (at 50.0 µM), 94.8% (active); in experiment [6] (setting [7]) it was 22%; in experiment [6] (setting [8]) it was 99% (active); in experiment [6] (at 50.0 µM) it was 98.3% (active).

For the compound `Cc1ccc2[nH]c3c(c2c1)CCC/C3=N/N=C(N)N`, the growth inhibition is 26% in experiment [1] (setting [7]); 93% (active) in experiment [1] (setting [8]); 63% in experiment [1] (at 50.0 µM); 14% in experiment [2] (setting [7]); 100% (active) in experiment [2] (setting [8]); 83% (active) in experiment [2] (at 50.0 µM). For the same compound, the growth inhibition in experiment [3] (setting [7]) is 24%; in experiment [3] (setting [8]), 99% (active); in experiment [3] (at 50.0 µM) it was 90.8% (active); in experiment [4] (setting [7]), 22%; in experiment [4] (setting [8]), 99% (active); in experiment [4] (at 50.0 µM), 91% (active). Further, the growth inhibition is 21% in experiment [5] (setting [7]); 99% (active) in experiment [5] (setting [8]); 89.2% (active) in experiment [5] (at 50.0 µM); 29% in experiment [6] (setting [7]); 97% (active) in experiment [6] (setting [8]); 90.8% (active) in experiment [6] (at 50.0 µM).

For `Cc1cccc(NC(=O)c2cc3cc(N=Nc4ccccc4Cl)ccc3oc2=O)c1`, the growth inhibition was 6% in experiment [1] (setting [7]); 6% in experiment [1] (setting [8]); 78.5% (active) in experiment [1] (at 50.0 µM); -2% in experiment [2] (setting [7]); -2% in experiment [2] (setting [8]); 70% (active) in experiment [2] (at 50.0 µM). In addition, the growth inhibition in experiment [3] (setting [7]) is 22%; in experiment [3] (setting [8]) it was 22%; in experiment [3] (at 50.0 µM) it was 75.4% (active); in experiment [4] (setting [7]), 3%; in experiment [4] (setting [8]) it was 3%; in experiment [4] (at 50.0 µM), 35%. The growth inhibition in experiment [5] (setting [7]) was 6%; in experiment [5] (setting [8]) it was 6%; in experiment [5] (at 50.0 µM), 78.3% (active); in experiment [6] (setting [7]) it was 7%; in experiment [6] (setting [8]), 7%; in experiment [6] (at 50.0 µM), 70.7% (active).

For `CC(C)(C)/C=N/NS(=O)(=O)c1ccccc1`, the growth inhibition was -114% in experiment [1] (setting [7]); -146% in experiment [1] (setting [8]); -1% in experiment [1] (at 50.0 µM); -43% in experiment [2] (setting [7]); -43% in experiment [2] (setting [8]); -7.35% in experiment [2] (at 50.0 µM). Moreover, the growth inhibition in experiment [3] (setting [7]) was -44%; in experiment [3] (setting [8]), -62%; in experiment [3] (at 50.0 µM) it was 2.5%; in experiment [4] (setting [7]) it was -50%; in experiment [4] (setting [8]) it was -61%; in experiment [4] (at 50.0 µM), 40.5%. Further, the growth inhibition in experiment [5] (setting [7]) is -57%; in experiment [5] (setting [8]), -67%; in experiment [5] (at 50.0 µM), -5.2%; in experiment [6] (setting [7]), -100%; in experiment [6] (setting [8]), -108%; in experiment [6] (at 50.0 µM), 4.65%.

Consider `CCN(CC)CCNc1cc(C)nc2c1ccc1c2ccc2c(NCCN(CC)CC)cc(C)nc21`, for which the growth inhibition was -3% in experiment [1] (setting [7]); 96% (active) in experiment [1] (setting [8]); 62.3% in experiment [1] (at 50.0 µM); 18% in experiment [2] (setting [7]); 98% (active) in experiment [2] (setting [8]); 98% (active) in experiment [2] (at 50.0 µM). Besides, the growth inhibition was -3% in experiment [3] (setting [7]); 96% (active) in experiment [3] (setting [8]); 54.5% in experiment [3] (at 50.0 µM); -16% in experiment [4] (setting [7]); 95% (active) in experiment [4] (setting [8]); 93% (active) in experiment [4] (at 50.0 µM). The growth inhibition in experiment [5] (setting [7]) is -2%; in experiment [5] (setting [8]), 90% (active); in experiment [5] (at 50.0 µM), 96% (active); in experiment [6] (setting [7]) it was -3%; in experiment [6] (setting [8]), 97% (active); in experiment [6] (at 50.0 µM), 96.4% (active).

The values are drawn from PubChem BioAssay (NCI).
